Tb PYK inh = T. brucei pyruvate kinase inhibition. Q57TT1. TbPYK enzyme, Kinase-Glo Plus ATP luminescence, 45 min. Potency, µM (doses to about 76.8 µM), most hits filed as inhibitors. actives 0.12% (n = 410,000). AID 624173; active = well fitted curve in the direction sought with a large enough effect; inconclusive = small, poorly fitted or top-dose-only effect, or another doubt; inactive = no such curve, though single readings can be large; an effect the other way counts as inactive or inconclusive; note: nearly all actives have a fitted effect of over 50% in size
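Assay buffer: 50 mM TEA pH 7.2, 100 mM KCl, 10 mM MgCl2, 0.05% BSA, 0.01% Tween-20. Pyruvate kinase from T. brucei plus substrate met compound, then ADP (130 uM final). Luminescence was read post 45 min RT.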
LmPK inh = LmPK (Leishmania mexicana) enzyme inhibition. Q27686. purified LmPK, Kinase-Glo ATP luminescence, 1 h. Potency, µM (series often up to 57.5 µM), actives largely listed as inhibitors. actives 0.37% (n = 290,000). AID 1721; active = well fitted curve in the direction sought with a large enough effect; inconclusive = small, poorly fitted or top-dose-only effect, or another doubt; inactive = no such curve, though single readings can be large; an effect the other way counts as inactive or inconclusive
Target sequence (Q27686 whole entry, looked up): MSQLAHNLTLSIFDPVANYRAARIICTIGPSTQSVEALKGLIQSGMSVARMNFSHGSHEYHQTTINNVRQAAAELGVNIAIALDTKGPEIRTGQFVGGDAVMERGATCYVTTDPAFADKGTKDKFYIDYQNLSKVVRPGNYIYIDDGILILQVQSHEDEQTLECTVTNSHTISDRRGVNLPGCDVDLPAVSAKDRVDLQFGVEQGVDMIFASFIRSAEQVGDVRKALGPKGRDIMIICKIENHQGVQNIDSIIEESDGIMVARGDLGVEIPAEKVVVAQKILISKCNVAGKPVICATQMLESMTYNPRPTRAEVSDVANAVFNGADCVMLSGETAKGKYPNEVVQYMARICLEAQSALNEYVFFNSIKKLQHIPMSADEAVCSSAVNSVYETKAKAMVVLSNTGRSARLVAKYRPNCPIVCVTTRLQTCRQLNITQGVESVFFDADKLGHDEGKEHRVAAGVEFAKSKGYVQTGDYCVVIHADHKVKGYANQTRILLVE
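0.1 nM LmPK, 0.5 mM PEP, 0.1 mM ADP; 50 mM imidazole pH 7.2, 7 mM MgCl2, 50 mM KCl; 1 h RT. Kinase-Glo luminescence readout, normalized to no-enzyme (full inhibition) and uninhibited wells.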
CHX counter-1 = counter-screen for Shiga toxin inhibitors: cycloheximide protein synthesis inhibition; cell reporter, cycloheximide protein synthesis inhibition counterscreen; max response, %; actives 12% (n = 300,000); AID 2314; in the data active = max response mostly above about 13%, no sharp cut-off; inactive = mostly below about 14%; note: read at 38.3 µM for the half of the compounds with a filed dose
NS1 inh = inhibitors of influenza NS1 protein function | Potency, µM (doses to about 46.1 µM) | actives 0.4% (n = 270,000) | AID 2326; note: actives are rising curves; nearly all actives have a fitted effect of over 50% in size
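Growth recovery, yeast-based: influenza A NS1 expressed in S. cerevisiae causes slow growth, and suppressors are detected by OD600. The parent strain without NS1 is used as positive control.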
Shiga inhibitor = blocks Shiga toxin action in Vero cells; Vero cells, Shiga toxin protein synthesis inhibition reporter; inhibition, % at 38.7 µM; actives 9.2% (n = 290,000); AID 2315; in the data active = inhibition mostly above about 28%, no sharp cut-off; inactive = mostly below about 43%
SARS PLpro yeast = inhibitors of SARS-CoV papain-like protease in yeast; S. cerevisiae expressing SARS-CoV PLpro, growth rescue; Potency, µM (series often up to 32.9 µM), hits mostly activators; actives 0.19% (n = 330,000); note: nearly all actives have a fitted effect of over 55% in size
CHX counter-2 = protein synthesis counter-screen activity for Shiga toxin hits; Potency, µM (doses to about 38.3 µM), most hits filed as activators; Cycloheximide counterscreen, protein synthesis reporter, Shiga toxin assay; actives 3% (n = 510); shares compounds with Shiga inhibitor; AID 2318
Hits are given with their value. This excerpt belongs to a sample that is enriched for hits. Unless noted, calls come from the whole dose curve.

For Cc1ccc(-n2c(-c3cc(-c4ccco4)[nH]n3)n[nH]c2=S)c(Br)c1 the results were Tb PYK inh inconclusive, LmPK inh inconclusive, CHX counter-1 inactive, NS1 inh inactive, Shiga inhibitor inactive and SARS PLpro yeast inactive.
COc1cc(/C=C2/C(=N)N3C=CSC3=NC2=O)ccc1OCCCOc1c(C)cccc1C was read as Tb PYK inh inactive, LmPK inh inactive, CHX counter-1 inactive, NS1 inh inactive, Shiga inhibitor inactive and SARS PLpro yeast inactive.
Screening CN1CCc2c(sc3c2C(=O)NC(c2ccc4c(c2)OCO4)N3)C1 (stereo unspecified) returned Tb PYK inh inactive, LmPK inh inactive, CHX counter-1 inactive, NS1 inh inactive, Shiga inhibitor 29.1, SARS PLpro yeast inactive and CHX counter-2 inactive.
For COc1ccc(C)cc1S(=O)(=O)NC(C)C(=O)NC1CC1 (stereo unspecified) the results were Tb PYK inh inactive, LmPK inh inactive, CHX counter-1 inactive, NS1 inh inactive, Shiga inhibitor inactive and SARS PLpro yeast inactive.
COC(=O)c1c(-c2ccc(OC)cc2)sc2ccc(N3CCOCC3)cc12 was read as Tb PYK inh inactive and SARS PLpro yeast inactive.
For CC1CCCN(CCSc2ccc(Cl)cc2)C1 (stereo unspecified) the results were Tb PYK inh inactive, LmPK inh inactive, CHX counter-1 inactive, NS1 inh inactive, Shiga inhibitor 30.3, SARS PLpro yeast inactive and CHX counter-2 inactive.
CC(C)CN1CCN(C(=O)CCc2nnc(Cc3c[nH]c4ccccc34)o2)[C@@H](C)C1=O was read as Tb PYK inh inactive, LmPK inh inactive, CHX counter-1 inactive, NS1 inh inactive, Shiga inhibitor 36.4, SARS PLpro yeast inactive and CHX counter-2 inconclusive.
For O=C1CCN(CCc2ccccc2)CCN1C(CSc1ccc(Br)cc1)Cc1ccccc1 (stereo unspecified) the results were CHX counter-1 inactive and Shiga inhibitor inactive.
For Cc1ccc(CSc2nnc(CCCCCNC(=O)OC(C)(C)C)o2)cc1 the results were Tb PYK inh inactive, LmPK inh inactive, CHX counter-1 inactive, NS1 inh inactive, Shiga inhibitor 25.2, SARS PLpro yeast inactive and CHX counter-2 inactive.
O=C(Nc1nc2ccccc2[nH]1)c1ccccc1OC(F)F was read as Tb PYK inh inactive, LmPK inh inconclusive, CHX counter-1 inactive, NS1 inh inactive, Shiga inhibitor inactive and SARS PLpro yeast inactive.
For O=C(Nc1ccccc1Cl)C1CCN(c2nc3ccccc3nc2C(F)(F)F)CC1 the results were Tb PYK inh inactive.
`Cc1ccc(-n2ncc3c(NCCCn4ccnc4)ncnc32)cc1` gave Tb PYK inh inactive.
Screening CCCSCCCNC(=O)C1CCN(C(=O)c2cc3sccc3n2C)CC1 returned Tb PYK inh inactive.
O=C(CN1CCN(c2ncc(C(F)(F)F)cc2Cl)CC1)NC(=O)NCc1ccccc1 was read as Tb PYK inh inactive, LmPK inh inactive, CHX counter-1 inactive, NS1 inh inactive, Shiga inhibitor 67.9, SARS PLpro yeast inactive and CHX counter-2 inactive.
O=C(CCC(=O)N(CC(=O)NC1CCCC1)Cc1ccccc1Cl)Nc1nccs1 was read as Tb PYK inh inactive, LmPK inh inactive, CHX counter-1 inactive, NS1 inh inactive, Shiga inhibitor inactive and SARS PLpro yeast inactive.
For Cc1nnc(NC(=O)C2COc3ccccc3O2)s1 (stereo unspecified) the results were Tb PYK inh inactive, LmPK inh inactive, CHX counter-1 inactive, NS1 inh inactive, Shiga inhibitor 98.8, SARS PLpro yeast inactive and CHX counter-2 inconclusive.
`O=[N+]([O-])c1ccc(N2CCN(c3nc(-c4ccc(Cl)cc4)cs3)CC2)cc1` gave Tb PYK inh inactive, LmPK inh inactive, CHX counter-1 inactive, NS1 inh inactive, Shiga inhibitor inactive and SARS PLpro yeast inactive.
NC(=O)C1CCN(C(=O)C2c3ccccc3C(=O)N3CCc4ccccc4C23)CC1 (stereo unspecified) was read as Tb PYK inh inactive, LmPK inh inactive, CHX counter-1 inactive, NS1 inh inactive, Shiga inhibitor 46.2, SARS PLpro yeast inactive and CHX counter-2 inactive.
